Measured values: PubChem BioAssay (Tox21)
Several values for one entry are separate records, joined by “and”; a condition that tells them apart may be missing. Identical values can stand only once. Records with an inconclusive call do not appear. Some structures have more than one record in an assay (separate samples or runs), and their calls can disagree. Activity calls are given as the source filed them. Unless noted, calls come from the whole dose curve; as a rule, active = well fitted curve in the direction sought with a large enough effect in the repeat runs; inconclusive = weak or mixed curves; inactive = no such curve, though single readings can be large; an effect the other way counts as inactive or inconclusive.

Columns and labels:
[1] = target: Estrogen receptor beta (Homo sapiens) (UniProt Q92731); assay: qHTS assay to identify small molecule agonists of the estrogen receptor beta (ER-beta) signaling pathway (AID 1259377; active = well fitted activation curve with a large enough effect in the signal ratio in the repeat runs, not every such curve was filed as active; the % refers to the signal ratio)
Estrogen receptor beta (Homo sapiens), sequence (Q92731 whole entry, looked up): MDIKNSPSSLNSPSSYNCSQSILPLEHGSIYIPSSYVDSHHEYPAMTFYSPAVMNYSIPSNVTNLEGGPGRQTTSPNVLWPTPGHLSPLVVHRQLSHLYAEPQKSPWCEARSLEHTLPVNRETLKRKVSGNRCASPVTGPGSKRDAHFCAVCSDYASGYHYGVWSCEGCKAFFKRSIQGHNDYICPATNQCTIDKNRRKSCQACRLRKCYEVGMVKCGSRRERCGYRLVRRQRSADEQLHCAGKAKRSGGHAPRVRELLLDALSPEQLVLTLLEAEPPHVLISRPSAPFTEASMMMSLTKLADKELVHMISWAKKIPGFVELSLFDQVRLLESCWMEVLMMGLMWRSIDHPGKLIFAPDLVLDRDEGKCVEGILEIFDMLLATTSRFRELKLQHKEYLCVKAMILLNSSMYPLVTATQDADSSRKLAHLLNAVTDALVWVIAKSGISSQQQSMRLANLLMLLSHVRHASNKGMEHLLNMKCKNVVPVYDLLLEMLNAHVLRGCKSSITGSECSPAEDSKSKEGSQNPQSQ
Method in brief: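 In HEK293T cells bearing a UAS-beta-lactamase reporter under ER-beta control, DMSO-delivered compounds were incubated for 16 hr at 37C. Activity was detected as fluorescence 2 hours after LiveBLAzer B/G FRET substrate addition.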

[2] = qHTS assay to identify small molecule agonists of the androgen receptor (AR) signaling pathway in the presence of an antagonist - cell viability counter screen (AID 1259379);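 note: MDA-kb2 human breast cancer cells carrying an MMTV luciferase reporter; series mostly up to about 92 µM; nearly all actives have a fitted effect of over 25% in size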
Method in brief: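 In MDA-kb2 cells (human breast carcinoma, MMTV-luciferase), compounds at 15 concentrations plus 3.0uM nilutamide; 16 hr, 37C, 0% CO2; CellTiter-Fluor fluorescence read for viability.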

[3] = qHTS assay to identify small molecule agonists of the estrogen receptor beta (ER-beta) signaling pathway - cell viability counter screen (AID 1259380); note: nearly all actives have a fitted effect of over 30% in size; note: potency is the fitted concentration of half-maximal effect
Method in brief: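 Viability of ER-beta-UAS-bla HEK293T cells was determined by CellTiter-Glo luminescence following 16 hr treatment with test compounds at 37C.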

[4] = qHTS assay to identify small molecule antagonists of the estrogen receptor beta (ER-beta) signaling pathway - cell viability counter screen (AID 1259382); note: nearly all actives have a fitted effect of over 55% in size; note: potency is the fitted concentration of half-maximal effect
Method in brief: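 Tox21 10K library tested in qHTS format on ER-beta-bla HEK293T cells stimulated with 1nM E2; 16 hr treatment at 37C. Same-well CellTiter-Glo luminescence served as the cell viability measure.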

[5] = qHTS assay to identify small molecule agonists or antagonists of the thyroid stimulating hormone receptor (TSHR) signaling pathway - wild type cell line counter screen (AID 1259384; calls by dose curve)
Method in brief: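 Counter screen in untransfected Hek293: compounds (15-point titration, triplicate) plus phosphodiesterase inhibitor Ro20-1724 added after 18 h plating; 30 min RT. Intracellular cAMP via competitive d2/cryptate immunoassay, 1 h incubation.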

[6] = target: Thyrotropin receptor (Homo sapiens) (UniProt P16473); assay: qHTS assay to identify small molecule antagonists of the thyroid stimulating hormone receptor (TSHR) signaling pathway (AID 1259385; calls by dose curve; note: nearly all actives have a fitted effect of over 20% in size)
Thyrotropin receptor (Homo sapiens), sequence (P16473 whole entry, looked up): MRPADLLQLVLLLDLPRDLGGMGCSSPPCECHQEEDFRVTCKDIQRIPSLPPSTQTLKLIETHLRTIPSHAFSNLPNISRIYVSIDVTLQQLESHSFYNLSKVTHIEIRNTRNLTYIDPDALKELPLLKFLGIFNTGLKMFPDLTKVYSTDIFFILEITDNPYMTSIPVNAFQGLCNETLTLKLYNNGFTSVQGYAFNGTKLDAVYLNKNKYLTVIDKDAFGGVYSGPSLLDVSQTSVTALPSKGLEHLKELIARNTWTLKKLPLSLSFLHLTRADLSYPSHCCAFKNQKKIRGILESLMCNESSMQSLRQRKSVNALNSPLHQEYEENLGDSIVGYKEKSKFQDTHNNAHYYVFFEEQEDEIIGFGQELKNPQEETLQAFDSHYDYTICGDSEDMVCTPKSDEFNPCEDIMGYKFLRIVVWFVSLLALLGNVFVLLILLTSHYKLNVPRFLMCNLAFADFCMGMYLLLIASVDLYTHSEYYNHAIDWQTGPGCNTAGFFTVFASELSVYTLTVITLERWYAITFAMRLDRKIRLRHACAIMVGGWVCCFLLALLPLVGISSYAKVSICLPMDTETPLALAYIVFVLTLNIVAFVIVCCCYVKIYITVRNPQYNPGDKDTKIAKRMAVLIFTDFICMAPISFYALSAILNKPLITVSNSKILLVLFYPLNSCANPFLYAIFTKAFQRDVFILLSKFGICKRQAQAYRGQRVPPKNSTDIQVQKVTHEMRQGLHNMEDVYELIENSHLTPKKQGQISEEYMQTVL
Method in brief: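 Antagonist mode: compound-treated TSHR-expressing HEK293 cells were stimulated with 1.5 ng/mL TSH (final) in presence of Ro20-1724 for 30 min at RT. HTRF cAMP detection after 1 h; each compound tested at 15 concentrations, triplicate.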

[7] = target: Progesterone receptor (Homo sapiens) (UniProt P06401); assay: qHTS assay to identify small molecule agonists of the progesterone receptor (PR) signaling pathway (AID 1346784; calls by dose curve; note: nearly all actives have a fitted effect of over 30% in size)
Progesterone receptor (Homo sapiens), sequence (P06401 whole entry, looked up): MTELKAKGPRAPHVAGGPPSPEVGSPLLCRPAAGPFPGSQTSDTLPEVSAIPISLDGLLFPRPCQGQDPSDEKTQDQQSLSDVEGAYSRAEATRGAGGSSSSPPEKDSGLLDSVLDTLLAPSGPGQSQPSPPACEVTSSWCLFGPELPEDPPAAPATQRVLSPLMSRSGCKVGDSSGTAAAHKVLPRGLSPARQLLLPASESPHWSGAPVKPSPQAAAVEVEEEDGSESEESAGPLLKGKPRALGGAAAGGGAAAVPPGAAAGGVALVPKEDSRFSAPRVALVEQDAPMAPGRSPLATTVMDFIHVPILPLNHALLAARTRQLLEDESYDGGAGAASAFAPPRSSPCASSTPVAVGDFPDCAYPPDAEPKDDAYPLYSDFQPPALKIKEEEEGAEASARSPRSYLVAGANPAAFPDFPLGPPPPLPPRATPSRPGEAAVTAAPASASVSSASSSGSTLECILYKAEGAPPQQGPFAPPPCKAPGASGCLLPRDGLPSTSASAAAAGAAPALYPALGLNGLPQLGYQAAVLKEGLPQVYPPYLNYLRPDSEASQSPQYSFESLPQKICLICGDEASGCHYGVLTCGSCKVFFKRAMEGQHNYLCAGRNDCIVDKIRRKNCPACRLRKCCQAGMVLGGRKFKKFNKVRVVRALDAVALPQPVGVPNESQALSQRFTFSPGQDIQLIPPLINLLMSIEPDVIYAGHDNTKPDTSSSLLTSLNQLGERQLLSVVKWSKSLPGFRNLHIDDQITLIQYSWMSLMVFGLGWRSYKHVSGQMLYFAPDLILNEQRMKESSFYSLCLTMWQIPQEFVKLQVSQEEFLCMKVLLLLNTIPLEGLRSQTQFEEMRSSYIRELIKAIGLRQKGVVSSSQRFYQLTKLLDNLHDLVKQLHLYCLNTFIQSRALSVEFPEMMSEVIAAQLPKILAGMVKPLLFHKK
Method in brief: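 Using charcoal-stripped serum (2%) to limit endogenous steroids, PR-UAS-bla HEK 293T cells received compounds for 16 hr at 37C after 6 hr plating; beta-lactamase FRET fluorescence was recorded following 2 hr substrate loading at room temperature.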

[8] = target: Progesterone receptor (Homo sapiens) (UniProt P06401); assay: qHTS assay to identify small molecule antagonists of the progesterone receptor (PR) signaling pathway (AID 1346795; active = well fitted inhibition curve with a large enough effect in the signal ratio in the repeat runs, not every such curve was filed as active; the % refers to the signal ratio; note: potency is the fitted concentration of half-maximal effect)
Method in brief: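 Inhibition of R5020-induced (1 nM final) beta-lactamase reporter signal in PR-UAS-bla HEK293T cells was scored by FRET fluorescence after overnight (16 hr) compound treatment.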

[9] = qHTS assay to identify small molecule antagonists of the progesterone receptor (PR) signaling pathway - cell viability counter screen (AID 1346798); note: series mostly up to about 92 µM; nearly all actives have a fitted effect of over 50% in size
Method in brief: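 ATP content as viability readout: CellTiter-Glo luminescence, 30 min room temperature, in PR-UAS-bla HEK293T cells after 16 hr compound/R5020 treatment at 37C and 5% CO2.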

[10] = qHTS assay to identify small molecule agonists of the progesterone receptor (PR) signaling pathway - cell viability counter screen (AID 1346799; calls by dose curve; note: nearly all actives have a fitted effect of over 45% in size)
Method in brief: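 Cytotoxicity in PR-bla HEK293T cells: 16 h compound, 37C; CellTiter-Glo added post-FRET read; luminescence after 30 min RT.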

[11] = qHTS assay to identify small molecule antagonists of the TGF-beta/Smad signaling pathway - cell viability counter screen (AID 1346824); note: nearly all actives have a fitted effect of over 50% in size
Method in brief: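 Cytotoxicity counter-screen run in the same wells as the beta-lactamase Smad reporter read: CellTiter-Glo luminescence after 30 min at room temperature. HEK 293T SBE-bla cells had 5 hr compound exposure at 37 C with TGF-beta1 (0.25 ng/mL stock).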

[12] = qHTS assay to identify small molecule agonists of the TGF-beta/Smad signaling pathway - cell viability counter screen (AID 1346829); note: top concentration of the series differs between compounds; nearly all actives have a fitted effect of over 45% in size
Method in brief: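 SBE-bla HEK 293T cells plated overnight, compound exposure 5 hr at 37 C. Viability read in the same wells by CellTiter-Glo luminescence after 30 min at room temperature, following the beta-lactamase read.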

[13] = qHTS assay to identify small molecule agonists of the TGF-beta/Smad signaling pathway (AID 1346859; active = well fitted activation curve with a large enough effect in the signal ratio in the repeat runs, not every such curve was filed as active; the % refers to the signal ratio; note: series mostly up to about 77 µM)
Method in brief: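 Stable Smad binding element-beta-lactamase HEK 293T cells; 5 hr compound exposure at 37 C under 5% CO2; 2 hr room-temperature substrate step; fluorescence excited at 405 nm, collected at 460 nm and 530 nm.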

[14] = target: Thyrotropin-releasing hormone receptor (Homo sapiens) (UniProt P34981); assay: qHTS assay to identify small molecule antagonists of the thyrotropin-releasing hormone receptor (TRHR) signaling pathway (AID 1346877; active = well fitted inhibition curve with a large enough effect in the repeat runs, not every such curve was filed as active; note: series mostly up to about 51 µM)
Thyrotropin-releasing hormone receptor (Homo sapiens), sequence (P34981 whole entry, looked up): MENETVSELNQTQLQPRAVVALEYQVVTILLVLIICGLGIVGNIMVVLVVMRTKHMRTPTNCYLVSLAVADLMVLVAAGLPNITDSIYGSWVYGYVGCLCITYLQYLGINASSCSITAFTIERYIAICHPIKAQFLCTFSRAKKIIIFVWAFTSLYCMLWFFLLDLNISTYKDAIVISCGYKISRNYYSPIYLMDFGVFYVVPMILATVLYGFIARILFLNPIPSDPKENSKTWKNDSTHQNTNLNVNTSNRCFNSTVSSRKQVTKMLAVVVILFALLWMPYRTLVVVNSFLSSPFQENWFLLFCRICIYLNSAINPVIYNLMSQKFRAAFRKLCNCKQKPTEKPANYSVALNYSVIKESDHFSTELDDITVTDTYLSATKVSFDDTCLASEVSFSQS
Method in brief: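 In this cell-based calcium flux format, HEK293 cells expressing TRHR received test compound for 5 min before the agonist TRH (1 nM final). Dye loading lasted 2 h at 37 °C.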

[15] = target: Thyrotropin-releasing hormone receptor (Homo sapiens) (UniProt P34981); assay: qHTS assay to identify small molecule agonists of the thyrotropin-releasing hormone receptor (TRHR) signaling pathway (AID 1346891; calls by dose curve; note: series mostly up to about 58 µM)
Method in brief: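 In 1536-format, 1500 TRHR-Hek293 cells per well grew 18 h, took up calcium dye for 2 h at 37 °C, received compound, and were read kinetically; 15-point titrations, triplicates.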

[16] = Human pregnane X receptor (PXR) small molecule agonists, qHTS cell viability counter screen (AID 1346977); note: nearly all actives have a fitted effect of over 50% in size; note: potency is the fitted concentration of half-maximal effect
Method in brief: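 Readout is CellTiter-Fluor fluorescence from PXR-Luc HepG2 cells. Plated cells rested 5hr, then were treated with compounds for 24hr at 37C and 5% CO2, with reagent present during the last hour.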

[17] = target: Estrogen receptor beta (Homo sapiens) (UniProt Q92731); assay: qHTS assay to identify small molecule antagonists of the estrogen receptor beta (ER-beta) signaling pathway (AID 1259378; active = well fitted inhibition curve with a large enough effect in the signal ratio in the repeat runs, not every such curve was filed as active; the % refers to the signal ratio; note: potency is the fitted concentration of half-maximal effect)
Method in brief: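 Antagonist mode: compounds added to beta-lactamase reporter HEK293T ER-beta-UAS cells stimulated with E2 (1nM final), 16 hr at 37C. LiveBLAzer B/G FRET substrate, 2 hours room temperature, fluorescence read-out.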

[18] = qHTS assay to identify small molecule agonists of the estrogen receptor alpha (ER-alpha) signaling pathway in the presence of an antagonist - cell viability counter screen (AID 1259386);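 note: cells exposed to compounds for 22 h at 37 °C before the viability read; nearly all actives have a fitted effect of over 30% in size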; note: potency is the fitted concentration of half-maximal effect
Method in brief: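 Fluorescent CellTiter-Fluor viability signal from VM7Luc4E2 cells, with the reagent added during the final hour of a 22hr compound exposure at 37C in the presence of 10.0nM ICI-182,780.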

[19] = target: Androgen receptor (Homo sapiens) (UniProt P10275); assay: qHTS assay to identify small molecule agonists of the androgen receptor (AR) signaling pathway in the presence of an antagonist (AID 1259381; calls by dose curve; note: nearly all actives have a fitted effect of over 15% in size; note: potency is the fitted concentration of half-maximal effect)
Androgen receptor (Homo sapiens), sequence (P10275 whole entry, looked up): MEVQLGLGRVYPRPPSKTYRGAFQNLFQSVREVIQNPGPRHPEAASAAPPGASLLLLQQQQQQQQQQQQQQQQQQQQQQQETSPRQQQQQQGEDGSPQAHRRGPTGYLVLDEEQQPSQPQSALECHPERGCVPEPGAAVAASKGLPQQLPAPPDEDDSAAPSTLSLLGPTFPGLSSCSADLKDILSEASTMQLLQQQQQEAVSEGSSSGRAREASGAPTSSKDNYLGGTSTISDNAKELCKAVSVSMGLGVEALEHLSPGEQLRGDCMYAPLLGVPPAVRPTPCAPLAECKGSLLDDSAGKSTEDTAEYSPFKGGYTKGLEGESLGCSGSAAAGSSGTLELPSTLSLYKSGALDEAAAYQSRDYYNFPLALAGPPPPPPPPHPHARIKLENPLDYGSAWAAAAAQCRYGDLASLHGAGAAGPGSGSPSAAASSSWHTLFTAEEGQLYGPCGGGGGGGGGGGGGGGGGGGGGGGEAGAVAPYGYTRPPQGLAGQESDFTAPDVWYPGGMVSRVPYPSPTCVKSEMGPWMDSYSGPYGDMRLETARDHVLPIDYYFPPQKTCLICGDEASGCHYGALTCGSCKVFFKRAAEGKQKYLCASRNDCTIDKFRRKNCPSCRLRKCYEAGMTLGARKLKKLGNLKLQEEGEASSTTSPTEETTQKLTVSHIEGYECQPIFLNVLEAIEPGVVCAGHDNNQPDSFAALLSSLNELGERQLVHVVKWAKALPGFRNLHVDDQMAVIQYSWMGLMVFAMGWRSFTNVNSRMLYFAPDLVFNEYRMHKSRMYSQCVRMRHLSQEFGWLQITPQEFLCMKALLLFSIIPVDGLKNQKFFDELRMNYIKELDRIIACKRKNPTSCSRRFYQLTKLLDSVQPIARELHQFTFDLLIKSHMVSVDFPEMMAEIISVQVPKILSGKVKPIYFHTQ
Method in brief: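 Here, 15-concentration compound series were pin-transferred onto MDA-kb2 MMTV-luciferase cells already dosed with nilutamide (3.0uM final). After 16hr at 37C, ONE-Glo was added and luminescence read 30min later at room temperature.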

[20] = target: Estrogen receptor (Homo sapiens) (UniProt P03372); assay: qHTS assay to identify small molecule agonists of the estrogen receptor alpha (ER-alpha) signaling pathway in the presence of an antagonist (AID 1259383; calls by dose curve; note: top concentration of the series differs between compounds; nearly all actives have a fitted effect of over 15% in size)
Estrogen receptor (Homo sapiens), sequence (P03372 whole entry, looked up): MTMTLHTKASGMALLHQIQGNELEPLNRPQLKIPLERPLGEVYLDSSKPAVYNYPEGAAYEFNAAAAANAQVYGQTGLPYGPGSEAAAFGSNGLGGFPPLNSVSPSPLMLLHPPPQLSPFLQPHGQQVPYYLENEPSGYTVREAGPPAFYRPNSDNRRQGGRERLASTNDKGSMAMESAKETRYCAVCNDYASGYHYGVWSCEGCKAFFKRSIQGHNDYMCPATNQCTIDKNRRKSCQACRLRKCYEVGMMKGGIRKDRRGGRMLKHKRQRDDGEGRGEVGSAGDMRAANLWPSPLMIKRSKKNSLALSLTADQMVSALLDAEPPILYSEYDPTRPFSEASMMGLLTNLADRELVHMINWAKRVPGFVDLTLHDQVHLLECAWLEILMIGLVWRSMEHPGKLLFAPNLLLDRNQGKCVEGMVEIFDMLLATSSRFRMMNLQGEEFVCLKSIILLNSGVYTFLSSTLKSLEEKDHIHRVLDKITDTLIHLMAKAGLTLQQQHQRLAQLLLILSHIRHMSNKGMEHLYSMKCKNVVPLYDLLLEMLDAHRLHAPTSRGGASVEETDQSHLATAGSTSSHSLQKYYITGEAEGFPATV
Method in brief: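 In VM7Luc4E2 cells, 4,000 per well, compounds at 15 concentrations were co-incubated 22hr at 37C with 10.0nM final ICI-182,780. Luminescence from the stably transfected 4×ERE-luciferase reporter was recorded 30min after ONE-Glo addition.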

Measured: Potency

O=C(O)C(Cl)(Cl)Br
not listed: [17] | [18] | [19] | [20]
inactive: all other assays above

CN1C[C@H](C(=O)N[C@]2(C)O[C@@]3(O)[C@@H]4CCCN4C(=O)[C@H](Cc4ccccc4)N3C2=O)C=C2c3cccc4[nH]cc(c34)C[C@H]21
active: [17] 27.4 µM | [3] 21.8 µM and 7.16 µM | [4] 54.7 µM | [18] 24.4 µM and 20.2 µM | [16] 39.8 µM
48.8 µM (active) and inactive: [8]
not listed: [2] | [19] | [20]
inactive: all other assays above

CCOC(=O)c1cn2nc(OP(=S)(OCC)OCC)cc2nc1C
inactive: [1] | [2] | [3] | [4] | [5] | [18] | [7] | [11] | [16]

CCSCc1ccccc1OC(=O)NC
not listed: [17] | [19] | [20]
inactive: all other assays above

O=C(O)CCCOc1ccc(Cl)cc1Cl
inactive and 55.4 µM (active): [19]
inactive: [17] | [2] | [4] | [5] | [18] | [11] | [12] | [16]

C[Si](Cn1cncn1)(c1ccc(F)cc1)c1ccc(F)cc1
active: [8] 15.4 µM
not listed: [10] | [12] | [16] | [17] | [19] | [20]
inactive: all other assays above

c1ccc2sc(SNC3CCCCC3)nc2c1
not listed: [8] | [9] | [17] | [19]
inactive: all other assays above

CC(C)(C)N(NC(=O)c1ccc(Cl)cc1)C(=O)c1ccccc1
active: [18] 4.83 µM
not listed: [3] | [5] | [6] | [8] | [16] | [17]
inactive: all other assays above

O=C(O)c1ccc(=O)[nH]c1
not listed: [1] | [9] | [17] | [18] | [20]
inactive: all other assays above

CCc1ccccc1N
not listed: [1] | [8] | [9] | [14] | [15] | [17] | [19]
inactive: all other assays above

CCNC(=O)NC(=O)/C(C#N)=N/OC
not listed: [1] | [7] | [8] | [9] | [17] | [19]
inactive: all other assays above
